In PubChem BioAssay (NCI):
Compounds without any hit were thinned out: in the full panel of roughly 83,000, 20% have a hit.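 In brief: 96-well plates, 48 h treatment, single concentration, percent growth endpoint.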 The source made the active and inactive calls.

Each compound was assayed on OVCAR-3 ovarian (assay: NCI-60 one-dose screen, 48 h (100 = growth as untreated, 0 = no growth, -100 = all killed)). Conditions: 10 µM unless noted.
Method: Growth inhibition of the OVCAR-3 human tumor cell line is measured as a screen for anti-cancer activity. Cells are grown in 96 well plates and exposed to the test compound for 48 hours. Compounds are tested at a single concentration, which is 10^-5 M for most compounds. The reported endpoint is percent growth (GI% or GIPRCNT), where numbers from 0 - 100% represent growth inhibition, and numbers from -100% - 0 represent cell death. For example, a value of 40 represents 60% growth inhibition. A value of 0 means no net growth occurred over the course of the experiment. A value of -40 indicates 40% of cells at the beginning of the experiment died by the end of the experiment. A value of -100 means all cells are dead at the end of the experiment.
NCI-60 Human Tumor Cell Lines Screen was performed using the standard one-dose NCI protocol, which is described in more detail at https://dtp.cancer.gov/discovery_development/nci-60/default.htm.
Compounds with GIPRCNT values below 10 were considered active. Activity score was based on GIPRCNT using the following formula: […]
Score is 0 for GIPRCNT values of 100 or above, 50 for GIPRCNT values of 0, and 100 for GIPRCNT values of -100.

SMILES | growth
O=C(Cn1c2ccccc2c2ccncc21)N/N=C/c1cc(O)c(O)c(O)c1 | 106% (inactive)
FC(F)(F)c1cccc([Si](F)(c2cccc(C(F)(F)F)c2)c2cccc(C(F)(F)F)c2)c1 | 68% (inactive)
CC[C@@]1(O)C(=O)OCc2c1cc1n(c2=O)Cc2c-1nc1ccccc1c2/C=N/OC(C)(C)C | -27.3% (active)
COc1ccc(Cn2cc(COc3ccc4c5ccnc(C)c5n(CCCc5ccccc5)c4c3)nn2)cc1 | 76% (inactive)
CC1=C[S+](c2ccccc2)c2cccc3cc4ccccc4c1c23 (stereo not given) | -82.9% (active)
Cc1ccc(Cn2cc(COc3ccc4c5ccnc(C)c5n(CCCc5ccccc5)c4c3)nn2)cc1 | 92.6% (inactive)
C#C[C@H](O)/C=C/CCCCCCC#C[C@H](O)CC[C@@H](O)C#CCCCCCC/C=C/[C@@H](O)C#C | 96% (inactive)
O=C(NCCNc1nccc(-c2c(-c3cccc(O)c3)nc3sccn23)n1)c1ccccc1O | 60.2% (inactive)
CCOC(=O)c1cnc2c(OC)ccc(OC)c2c1Cl | 108% (inactive)
CC(=O)Nc1ccc(OC(=O)c2ccccc2O)cc1 | 110% (inactive)
Cc1cccc[n+]1CCC[n+]1ccccc1C | 112% (inactive)
O=c1cc(Cl)[nH]c(=O)[nH]1 | 109% (inactive)
CC(C)(C)OC(=O)N1CC(Cn2cc(C(F)(F)F)c3c(Cl)ncnc32)C1 | -49.9% (active)
CSc1nc(N)nc2c1ncn2C | 100% (inactive)
C=CC(=O)Nc1cccc(Nc2nc(Nc3ccc(OCCOC(F)F)cc3)ncc2F)c1 | 48.4% (inactive)
S=c1[nH]nc(Cn2c3ccccc3c3ccncc32)o1 | 97.8% (inactive)
Cc1ccc[n+](CC(=O)c2cccc3ccccc23)c1 | 98.6% (inactive)
O=C(CSc1nnc(-c2ccccc2)o1)Nc1ccc(C(=O)/C=C/c2ccccc2)cc1 | 41.8% (inactive)
OC[C@@H](O)C(O[C@@H]1O[C@H](CO)[C@H](O)[C@H](O)[C@H]1O)[C@H](O)[C@@H](O)CO (stereo not given in full) | 103% (inactive)
COc1cc(CN(c2ccc(Cl)cc2)C2OC(=O)c3ccccc32)cc(OC)c1OC (stereo not given) | 48.8% (inactive)

SMILES | growth
COc1ccc(/C=C/C(=O)c2ccc(Oc3ncnc4ccccc34)cc2)cc1OC | 43.8% (inactive)
c1ccc(CNCCN(CCNCc2ccccn2)Cc2ccc3ccccc3c2)nc1 | 1.32% (active)
CC(C)(C)NC(C1=CC(C)(C)c2ccccc2C1=O)c1ccccc1 (stereo not given) | -92.5% (active)
c1cncc(-c2nc3ccccc3[nH]2)c1 | 98.6% (inactive)
Cc1cccc(CC(=O)c2ccccc2)n1 | 105% (inactive)
NS(=O)(=O)c1ccc(-n2nc(-c3ccc(Cl)cc3)ccc2=O)cc1 | 106% (inactive)
COc1ccccc1S(=O)(=O)Nc1ccc2c3c(cc(-c4ccoc4)nc13)C(=O)N2C | 74% (inactive)
Cc1[nH]n(C(=O)c2ccncc2)c(=O)c1N=Nc1ccc(S(=O)(=O)Nc2ccncn2)cc1 | 106% (inactive)
O=C1CCC(c2c(O)cc(O)c3c(=O)c(O)c(-c4ccc(O)c(O)c4)oc23)N1 (stereo not given) | 101% (inactive)
CCCCOc1nc2ccc(Cl)cc2cc1/C=C/C(=O)/C=C/c1ccc(OC)cc1 | 98.2% (inactive)
Clc1ccc(CN2COc3c(ccc4cccnc34)C2)cc1Cl | -1.22% (active)
Cc1ccc2c(C3C(C#N)=C(N)Oc4cc5ccccc5cc43)cc(=O)oc2c1 (stereo not given) | -4.72% (active)
Cc1c(NC(=O)c2sc3nc4c(cc3c2N)CN(Cc2ccccc2)CC4)cccc1C(F)(F)F | 6.31% (active)
Cc1nc(N)nc(SCc2ccccc2)c1Br | 107% (inactive)
COC1=C(OC)C(=O)C=CC1=O | 83.6% (inactive)
Cc1cc2c(cc1C)N(C(=O)CCl)CCN2C(=O)CCl | -95.8% (active)
C[C@]12O[C@H]1[C@H](O)c1c(cc(O)c3c1C(=O)c1cccc(O)c1-3)C2=O | 106% (inactive)
CCn1c(SC)nnc1-c1cc2c([nH]c3ccccc32)c(-c2cccc(O)c2)n1 | -7.34% (active)
Cc1cn(C2CC(F)C(CO)O2)c(=O)[nH]c1=O (stereo not given) | 137% (inactive)
Cc1ccc(-c2cn3cc([N+](=O)[O-])ccc3n2)cc1 | 101% (inactive)
